Results as given in PubChem BioAssay (EPA / NIEHS).
Active and inactive are the calls of the source. The calls were made as follows: active = hit-call score of the fitted dose curve at least 0.9, where 1 is the maximum; inactive = score below 0.9.

Tests used:
[1] = APR_HepG2_CellLoss_72hr: Apredica 72-hour HepG2 Assay for Cell Loss (AID 2282915); conditions: high-content imaging
Outline: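 HepG2 cells were exposed for 72 hr to compounds at 0.39–200 uM (ten concentrations, duplicate) in 0.5% v/v final DMSO. Nuclei were stained with Hoechst 33342 after 3.7% formaldehyde fixation, imaged at 20x, and counted; fits bidirectional versus DMSO.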

[2] = APR_HepG2_P-H2AX_72hr: Apredica 72-hour HepG2 Assay for H2AX Phosphorylation (AID 2282916); conditions: imaging, actives raise or lower the signal;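 also: phospho-histone H2A.x immunostain intensity per cell marking DNA damage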
Outline: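 HepG2 human liver cells were exposed for 72 hr to compounds at 0.39–200 uM (10 concentrations, duplicate per plate) in 0.5% v/v DMSO. Fixed, permeabilized cells were immunolabeled for phospho-histone H2A.x with Hoechst 33342 and imaged by HCS fluorescence; bidirectional fit versus DMSO.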

[3] = APR_HepG2_MitoMembPot_72hr: Apredica 72-hour HepG2 Assay for Mitochondrial Membrane Potential (AID 2282917); conditions: imaging, actives raise or lower the signal
Outline: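 HepG2 cells exposed 72 h to compounds at 0.39–200 uM (0.5% v/v DMSO, duplicates); MitoTracker Red CMXRos 250 nM loaded 30 min before 3.7% formaldehyde fixation, imaged by HCS fluorescence. Bidirectional fit versus DMSO.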

[4] = APR_HepG2_MitoticArrest_72hr: Apredica 72-hour HepG2 Assay for Mitotic Arrest (AID 2282918); conditions: high-content imaging, actives raise or lower the signal
Outline: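 Mitotic arrest in HepG2 is scored from phospho-histone H3 staining after 72 hr dosing across 0.39–200 uM, with DMSO at 0.5% v/v. Nuclei are identified by Hoechst 33342 and fluorescence intensity is quantified per cell.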

[5] = APR_HepG2_MicrotubuleCSK_72hr: Apredica 72-hour HepG2 Assay for Microtubule CSK Stabilty (AID 2282919); conditions: HepG2 microtubule cytoskeleton, high-content imaging, actives raise or lower the signal
Outline: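 HepG2 human liver cells were dosed for 72 h at ten concentrations from 0.39 to 200 uM in duplicate (0.5% v/v DMSO final). Fixed, permeabilized cells were immunostained for alpha-tubulin (Cy5) with a Hoechst counterstain and imaged at 20x.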

[6] = APR_HepG2_StressKinase_72hr: Apredica 72-hour HepG2 Assay for Stress Kinase (AID 2282921); conditions: HepG2 stress kinase (phospho-c-Jun) imaging, actives raise or lower the signal
Outline: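 Cells were exposed for 72 h to ten concentrations (0.39–200 uM, duplicate) at 0.5% v/v DMSO final, then fixed with 3.7% formaldehyde, permeabilized and immunostained for phospho-c-Jun (Cy3 secondary) with Hoechst nuclear counterstain.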

[7] = APR_HepG2_p53Act_72hr: Apredica 72-hour HepG2 Assay for p53 Activation (AID 2282923); conditions: high-content imaging, actives raise or lower the signal;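 also: average cellular p53 protein immunofluorescence intensity in HepG2 cells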
Outline: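 Cells were dosed for 72 hr with compounds at 0.39–200 uM in duplicate (final DMSO 0.5% v/v), then fixed in 3.7% formaldehyde, permeabilized with Triton X-100 and immunostained for p53 (Cy5) with Hoechst 33342 nuclear counterstain.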

[8] = APR_HepG2_MitoMass_72hr: Apredica 72-hour HepG2 Assay for Mitochondrial Mass (AID 2282924); conditions: high-content imaging, actives raise or lower the signal;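 also: MitoTracker Red CMXRos stain intensity per cell imaged as mitochondrial mass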
Outline: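 HepG2 cells were exposed for 72 hr to compounds at 0.39–200 uM (ten concentrations, duplicate, 0.5% v/v DMSO final). Live cells were stained with 250 nM MitoTracker Red CMXRos for 30 min, then fixed in 3.7% formaldehyde and imaged by HCS fluorescence.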

[9] = APR_HepG2_NuclearSize_72hr: Apredica 72-hour HepG2 Assay for Nuclear Size (AID 2282925); conditions: high-content imaging, actives raise or lower the signal
Outline: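 HepG2 cells were exposed to compounds at ten concentrations from 0.39 to 200 uM (duplicate, 0.5% DMSO final) for 72 hr. After fixation in 3.7% formaldehyde, nuclei were stained with Hoechst 33342 (2 ug/mL) and imaged at 20x.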

[10] = ATG_CRE_CIS: Attagene CIS-FACTORIAL HepG2 Assay for human cAMP Responsive Element (CRE) binding protein 3 (AID 2282926); conditions: HepG2 CRE cis-reporter, Attagene multiplexed mRNA; actives raise or lower the signal
Outline: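 We dosed HepG2 cells bearing multiple cis-promoter reporter units for 24 h and measured reporter mRNA by RT-PCR with capillary electrophoresis detection. Bidirectional concentration-response fitting used DMSO as negative control.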

[11] = molecular target: CCAAT/enhancer-binding protein beta (Homo sapiens) (UniProt P17676); assay: ATG_C_EBP_CIS: Attagene CIS-FACTORIAL HepG2 Assay for human CCAAT/Enhancer Binding Protein (C/EBP) beta (AID 2282927); conditions: HepG2 Attagene cis-factorial transcription factor reporter; actives raise or lower the signal
Outline: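 RT-PCR/capillary electrophoresis fluorescence of reporter mRNA, 24 h post-dose, in HepG2 cells carrying transfected cis-promoter reporter units. Bidirectional curve fitting against DMSO baseline captures gain or loss of signal.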

[12] = ATG_CMV_CIS: Attagene CIS-FACTORIAL HepG2 Assay for human CMV (Internal Marker) (AID 2282928); conditions: HepG2 CMV promoter reporter, transcription factor profiling; actives raise or lower the signal;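 also: endpoint acts as a background internal control marker rather than a target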
Outline: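 After transient transfection of HepG2 with reporter transcription units driven by cis-regulatory promoters, cells receive test chemical for 24 h. Labeled reporter amplicons, digested with HpaI, are sized and quantified by capillary electrophoresis against DMSO.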

[13] = ATG_DR4_LXR_CIS: Attagene CIS-FACTORIAL HepG2 Assay for human Liver X Receptor (LXR), DR4 submotif (AID 2282929); conditions: HepG2 Attagene DR4 cis-reporter, mRNA transcription; actives raise or lower the signal
Outline: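 Total RNA from 24 h-treated, MRTU-transfected HepG2 cells underwent reverse transcription, PCR, fluorescent primer extension and restriction digestion before capillary electrophoresis. Both increases and decreases in reporter signal were fitted against DMSO.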

[14] = molecular target: Aryl hydrocarbon receptor (Homo sapiens) (UniProt P35869); assay: ATG_Ahr_CIS: Attagene CIS-FACTORIAL HepG2 Assay for human Aryl Hydrocarbon Receptor (Ahr) (AID 2282930); conditions: HepG2 AhR cis-factorial reporter transcription; actives raise or lower the signal
Outline: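 HepG2 cells transiently transfected with cis-element-driven multiplexed reporter transcription units; endogenous transcription factor activity measured as reporter mRNA 24 h after dosing. RT-PCR, 6-FAM labelling, HpaI digestion, capillary electrophoresis; bidirectional fitting versus DMSO baseline.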

[15] = ATG_AP_1_CIS: Attagene CIS-FACTORIAL HepG2 Assay for human Activator Protein 1 (AP-1) (AID 2282931); conditions: HepG2 Attagene cis-factorial AP-1 reporter mRNA; actives raise or lower the signal
Outline: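 HepG2, transient cis-reporter transfection; 24 h; readout RT-PCR/CE fluorescence; DMSO baseline, gain and loss fitted.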

[16] = ATG_AP_2_CIS: Attagene CIS-FACTORIAL HepG2 Assay for human Activator Protein 2 (AP-2) (AID 2282932); conditions: HepG2 AP-2 cis-reporter, Attagene transcription factor profiling; actives raise or lower the signal
Outline: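 HepG2 cells were transiently transfected with multiple cis-promoter reporter transcription units and dosed for 24 h. Reporter mRNA was measured by RT-PCR with capillary electrophoresis fluorescence; bidirectional fits relative to DMSO baseline.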

[17] = APR_HepG2_StressKinase_24hr: Apredica 24-hour HepG2 Assay for Stress Kinase (AID 2282922); conditions: HepG2 stress kinase (phospho-c-Jun) imaging, actives raise or lower the signal
Outline: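 HepG2 cells exposed 24 hr to compound at 0.39–200 uM (10 concentrations, duplicate), 0.5% v/v DMSO final. Fixed in 3.7% formaldehyde, permeabilized with Triton X-100, immunolabeled for phospho-c-Jun with Hoechst 33342; HCS fluorescence imaging, bidirectional fit versus DMSO.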

[18] = ATG_BRE_CIS: Attagene CIS-FACTORIAL HepG2 Assay for human Bone Morphogenetic Protein (BMP) Response Element (BRE) (AID 2282933); conditions: HepG2 BMP response element reporter, Attagene transcription factor profiling; actives raise or lower the signal
Outline: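 HepG2 cells transiently transfected with CIS reporter units (endogenous TF activity, BMP response element), dosed 24 h. Reporter mRNA quantified by RT-PCR, fluorescent labelling and capillary electrophoresis; bidirectional fit vs DMSO baseline.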

[19] = molecular target: Retinoic acid receptor alpha (Homo sapiens) (UniProt P10276); assay: ATG_DR5_RAR_CIS: Attagene CIS-FACTORIAL HepG2 Assay for human Retinoic Acid Receptor Alpha (RARE), DR5 submotif (AID 2282934); conditions: HepG2 Attagene cis-factorial RARE DR5 reporter, mRNA; actives raise or lower the signal
Outline: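 HepG2 cells transiently transfected with multiplexed reporter units under cis (DR5 RARE) promoters, so endogenous transcription factor activity is measured. After 24 h compound exposure, reporter mRNA is quantified by RT-PCR with fluorescent labelling and capillary electrophoresis; bidirectional fitting versus DMSO.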

Measured: AC50

CCAAT/enhancer-binding protein beta (Homo sapiens), sequence (P17676 whole entry, looked up): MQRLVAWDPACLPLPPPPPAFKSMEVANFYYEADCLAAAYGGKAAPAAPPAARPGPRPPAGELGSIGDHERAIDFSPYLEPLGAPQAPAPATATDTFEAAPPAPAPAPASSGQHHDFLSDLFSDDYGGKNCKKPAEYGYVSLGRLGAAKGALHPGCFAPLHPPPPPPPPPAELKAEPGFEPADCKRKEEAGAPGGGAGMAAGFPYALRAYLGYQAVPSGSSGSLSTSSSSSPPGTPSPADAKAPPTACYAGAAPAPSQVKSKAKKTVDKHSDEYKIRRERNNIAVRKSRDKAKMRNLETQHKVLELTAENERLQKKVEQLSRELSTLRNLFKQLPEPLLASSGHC
Aryl hydrocarbon receptor (Homo sapiens), sequence (P35869 whole entry, looked up): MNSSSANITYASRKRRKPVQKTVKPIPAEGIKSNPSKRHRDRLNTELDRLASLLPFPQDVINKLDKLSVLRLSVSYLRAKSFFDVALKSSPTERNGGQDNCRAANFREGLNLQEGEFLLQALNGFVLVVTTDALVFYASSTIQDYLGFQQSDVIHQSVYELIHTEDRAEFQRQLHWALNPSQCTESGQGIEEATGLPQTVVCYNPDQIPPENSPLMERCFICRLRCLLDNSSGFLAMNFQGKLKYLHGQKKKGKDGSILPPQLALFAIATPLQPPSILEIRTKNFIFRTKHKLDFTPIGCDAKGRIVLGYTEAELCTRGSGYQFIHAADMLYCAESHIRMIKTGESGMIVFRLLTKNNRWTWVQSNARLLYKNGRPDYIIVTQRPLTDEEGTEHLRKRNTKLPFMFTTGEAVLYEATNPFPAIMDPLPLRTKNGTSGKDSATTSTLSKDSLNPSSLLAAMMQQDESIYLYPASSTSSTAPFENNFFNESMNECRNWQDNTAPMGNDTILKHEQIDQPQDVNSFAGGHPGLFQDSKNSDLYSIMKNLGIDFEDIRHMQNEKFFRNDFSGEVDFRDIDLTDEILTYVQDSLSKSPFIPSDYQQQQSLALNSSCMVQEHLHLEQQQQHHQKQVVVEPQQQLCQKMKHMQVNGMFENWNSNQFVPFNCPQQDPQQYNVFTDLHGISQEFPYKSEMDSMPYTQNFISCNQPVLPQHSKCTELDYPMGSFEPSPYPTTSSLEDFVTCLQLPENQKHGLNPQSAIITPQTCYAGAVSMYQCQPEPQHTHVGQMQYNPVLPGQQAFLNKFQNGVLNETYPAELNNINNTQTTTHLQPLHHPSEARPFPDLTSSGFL
Retinoic acid receptor alpha (Homo sapiens), sequence (P10276 whole entry, looked up): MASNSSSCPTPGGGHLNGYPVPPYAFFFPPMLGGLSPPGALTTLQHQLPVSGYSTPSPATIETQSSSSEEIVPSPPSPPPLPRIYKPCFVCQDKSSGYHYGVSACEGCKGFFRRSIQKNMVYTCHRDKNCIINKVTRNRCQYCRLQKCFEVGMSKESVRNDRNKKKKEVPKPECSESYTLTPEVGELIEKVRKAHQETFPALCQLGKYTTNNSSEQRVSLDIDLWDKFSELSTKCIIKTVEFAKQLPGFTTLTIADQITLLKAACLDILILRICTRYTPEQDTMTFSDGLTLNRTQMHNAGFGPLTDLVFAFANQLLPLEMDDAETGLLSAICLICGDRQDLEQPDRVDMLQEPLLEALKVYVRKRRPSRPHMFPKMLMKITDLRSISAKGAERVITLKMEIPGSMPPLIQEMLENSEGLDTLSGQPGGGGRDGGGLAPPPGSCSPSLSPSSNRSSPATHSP

COc1cc(-c2nc(NC(=O)c3cc4cc(C)cc(C)c4n3CC(=O)O)sc2CCC2CCCCC2)c(OC)cc1Cl
active: [1] 26.4 µM | [4] 41.1 µM | [5] 25.2 µM | [8] 78.6 µM | [10] 36 µM | [11] 4.79 µM | [12] 3.3 µM | [14] 10.4 µM | [15] 3.59 µM | [16] 10.4 µM
inactive: [2] | [3] | [6] | [7] | [9] | [13]

O=C(N[C@@H](Cc1ccccc1)[C@@H](O)C(=O)N1C[C@@H](O)[C@@H](O)C1)c1cc2cc(Cl)ccc2[nH]1
active: [1] 104 µM | [2] 107 µM | [3] 97.2 µM | [4] 108 µM | [7] 104 µM | [13] 60.5 µM | [15] 159 µM | [16] 155 µM
inactive: [5] | [6] | [17] | [12] | [14] | [18] | [19]

COc1cc(S(=O)(=O)O)c(C)cc1N=Nc1c(O)ccc2cc(S(=O)(=O)O)ccc12
not listed: [8] | [18] | [19]
inactive: all other assays above

FC(F)(F)C(F)(F)C(F)(F)C(F)(F)C(F)(F)C(F)(F)CCI
active: [14] 32.1 µM
not listed: [9] | [10] | [11] | [17] | [18]
inactive: all other assays above

COc1ccc(S(=O)(=O)N2C(=O)[C@@](c3ccccc3OC)(N3C[C@H](O)C[C@H]3C(=O)N(C)C)c3cc(Cl)ccc32)c(OC)c1
inactive: [3] | [5] | [12] | [16] | [19]
active: [1] 61 µM | [2] 106 µM | [4] 40.7 µM | [6] 100 µM | [7] 100 µM | [8] 65.7 µM | [9] 130 µM | [10] 87.9 µM | [13] 26.1 µM | [14] 29.9 µM | [15] 27.6 µM

c1cc(-c2ccncc2)ccn1
not listed: [8] | [10] | [11] | [17]
inactive: all other assays above

Cc1ccc(C(C)C)c(O)c1
not listed: [8] | [9]
inactive: all other assays above

CCCCCCCCCCCCCCCCCC(=O)O
active: [4] 49.9 µM
not listed: [9] | [17]
inactive: all other assays above
